Compound activity as filed in PubChem BioAssay.
A selection: hits, their analogues and other compounds. The true share with any hit is near 7.2%.
Bfl-1 A1 inh: caspase 3/7 activation in MEF A1-2A-BIM cells, primary screen, A1 inhibitor project, cell-based, luminescence, HTS; Caspase-Glo 3/7 luminescence, 3 h; percent of clofoctol response, vehicle zero; caspase activation, % (concentration not given with the values); actives 0.066% (n = 330,000);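 active = over half of replicate activation scores above 10%, or exactly half above 10 with the replicate mean above 10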
Mot1-301 SUMO: yeast Mot1-301 growth rescue at high temperature, primary screen, SUMOylation pathway inhibitor project, S. cerevisiae, ATP luminescence, 38.5C. S. cerevisiae Mot1-301 growth rescue; percent above DMSO median, 100 means doubled. growth rescue, % at 18.8 µM. actives 1% (n = 320,000);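 active = every valid replicate shows activation above 250% relative to neutral control wells; inactive = the rest, any valid replicate at or below 250%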;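 also: OY570 slx delta 5 strain wells were the positive control but not used for scaling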
Efflux pump mplx: inhibitors of Candida efflux pumps in yeast, primary screen, S. cerevisiae, Nile Red, multiplex. S. cerevisiae Candida pump triplex. inhibition, % at 10 µM. actives 0.44% (n = 330,000). AID 485275, 2010;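 active = plate passing quality check with inhibition over a set limit, or well fluorescence over plate mean plus 4 SD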;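 also: Nile Red retained in pooled yeast measured as flow cytometry median fluorescence; 0% = buffer negative control and 100% = Enniatin B positive control; higher means more Nile Red kept so more efflux inhibition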
ALR inh: inhibitors of human ALR sulfhydryl oxidase, primary screen, biochemical, H2O2 detection, HRP-luminol luminescence, single point; FAD-linked sulfhydryl oxidase ALR (Homo sapiens), P55789; purified ALR, DTT oxidation; inhibition, % (no concentration beside the values); actives 3.8% (n = 290,000);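 active = mean replicate inhibition above about 79%, with every replicate also reaching it, limit read from the data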
VLA-4 inh: inhibition in human VLA-4 binding assay, primary screen, VLA-4 allosteric modulator project, MLPCN library, flow cytometry, VLA-4 expressing cells; inhibition, % (about 7 µM as worked out from the volumes in the protocol); Integrin alpha-4 (Homo sapiens), P13612; ligand binding flow cytometry; actives 0.2% (n = 330,000); AID 2557, 2010; in the data active = inhibition above about 50%
Target sequence (P13612 whole entry, looked up): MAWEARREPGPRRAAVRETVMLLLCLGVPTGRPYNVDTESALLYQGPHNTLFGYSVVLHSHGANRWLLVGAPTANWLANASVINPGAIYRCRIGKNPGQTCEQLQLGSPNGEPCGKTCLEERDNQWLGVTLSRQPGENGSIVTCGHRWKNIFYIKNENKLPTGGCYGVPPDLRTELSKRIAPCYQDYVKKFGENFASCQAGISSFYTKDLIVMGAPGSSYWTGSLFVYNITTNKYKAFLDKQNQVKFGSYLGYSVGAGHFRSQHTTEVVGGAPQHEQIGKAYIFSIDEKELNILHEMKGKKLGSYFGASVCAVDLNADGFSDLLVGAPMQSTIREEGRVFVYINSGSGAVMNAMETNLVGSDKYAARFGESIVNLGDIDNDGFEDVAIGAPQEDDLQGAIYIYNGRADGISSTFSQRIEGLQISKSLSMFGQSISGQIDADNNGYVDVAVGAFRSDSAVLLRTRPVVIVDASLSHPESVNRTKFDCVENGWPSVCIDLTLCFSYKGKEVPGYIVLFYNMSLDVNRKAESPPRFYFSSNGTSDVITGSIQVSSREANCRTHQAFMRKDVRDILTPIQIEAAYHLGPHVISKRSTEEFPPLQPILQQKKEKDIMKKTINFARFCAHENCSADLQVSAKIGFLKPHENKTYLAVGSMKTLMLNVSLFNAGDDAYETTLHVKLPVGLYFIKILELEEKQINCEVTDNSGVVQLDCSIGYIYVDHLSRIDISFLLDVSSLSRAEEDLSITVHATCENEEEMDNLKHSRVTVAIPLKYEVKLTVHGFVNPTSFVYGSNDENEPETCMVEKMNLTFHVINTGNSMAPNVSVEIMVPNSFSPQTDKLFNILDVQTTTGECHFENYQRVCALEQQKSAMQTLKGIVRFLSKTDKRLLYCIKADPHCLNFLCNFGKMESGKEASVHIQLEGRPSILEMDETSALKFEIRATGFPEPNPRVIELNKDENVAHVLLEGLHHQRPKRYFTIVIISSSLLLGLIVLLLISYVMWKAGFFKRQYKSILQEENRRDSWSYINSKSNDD
AHR act: AHR activators, primary screen, cell-based, luminescence, luciferase reporter, human; Aryl hydrocarbon receptor (Homo sapiens), P35869; AHR-responsive luciferase reporter cells; activation, % at 5 µM; actives 2.5% (n = 320,000); in the data active = activation above about 47%;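 also: 0% = vehicle wells and 100% = reference agonist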
* = called active by the depositor; nt = not tested or not shown.

SMILES	Bfl-1 A1 inh	Mot1-301 SUMO	Efflux pump mplx	ALR inh	VLA-4 inh	AHR act
COC(=O)C1C(=O)C2=C(CC1C)Nc1ccccc1NC2c1ccc(C)s1 (stereo not given)	0	-6	0	44	17	1
C[C@H]1CN([C@@H](C)CO)C(=O)c2cc(NS(=O)(=O)c3ccc(Cl)cc3)ccc2O[C@@H]1CN(C)CC1CCCCC1	0	-5	0	2	3	-1
COc1cccc(-n2c(CNC(=O)OC(C)(C)C)n[nH]c2=S)c1	0	-6	0	89*	7	-2
NCCCn1c(C(=O)c2cc(Cl)c(N)c(Cl)c2)c2ccc([N+](=O)[O-])cc2[n+]1[O-]	0	128	0	-79	-23	115*
COc1ccc(Cl)cc1NC(=O)CN(C)CC(=O)Nc1c(C)n(C)n(-c2ccccc2)c1=O	0	281*	0	-3	-5	0
Cc1ccc(Cl)c(OCCN2CCCC(C)C2)c1 (stereo not given)	1	538*	0	0	11	3
COc1ccc(-c2nc3c(c(=O)[nH]c(=O)n3Cc3ccccc3)n2Cc2ccccc2)cc1	0	-24	0	-10	0	-1
CCOC(=O)C1CCCN(C(=O)c2cc3cc(F)ccc3[nH]2)C1 (stereo not given)	0	-8	0	-6	7	50*
O=C(O)c1ccc(CNC(=O)C2CCCN2C(=O)OCc2ccccc2)cc1 (stereo not given)	-1	513	0	-25	-3	nt
CCC(=O)c1ccc(/C=C/c2nc3ccccc3n2C)o1	-1	-13	0	11	6	-1
COC(=O)c1c(NC(=O)C(=O)NCCCN2CCOCC2)sc2c1CCC2	0	3	0	44	5	3
CC(C)c1nnc(NC(=O)c2cccc(NC(=O)C(F)(F)F)c2)s1	1	-3	0	-35	25	23
COc1ccc(CCNc2nc(C)nc3c2oc2ccccc23)cc1OC	0	1	0	-2	15	34
CSc1cccc(-n2cc(-c3ccc4c(c3)OCO4)[nH]c2=O)c1	-1	10	1	-14	-18	51*
O=C(Nc1ccc(N2C(=O)C3CCCCC3C2=O)cc1Cl)c1cccs1 (stereo not given)	-1	126	0	-1	21	0
COc1ccc(CCNC(=O)CCC2COc3ccccc3O2)cc1OC (stereo not given)	0	92	0	-21	1	2
CC(C)(Cc1ccccc1)/[N+]([O-])=C\c1ccc(C(F)(F)F)cc1	1	28	0	-7	-6	6
COc1cc(C(=O)NCCc2ncccc2C)ccc1OC1CCN(C(C)=O)CC1	0	-11	0	-11	1	1
O=C(CSc1nnc2ccc(-c3cccnc3)nn12)Nc1ccc(F)cc1	1	-2	0	-1	1	61*
COc1ccc(C2C(C(=O)Nc3cccc(OC)c3)c3ccccc3C(=O)N2C)cc1 (stereo not given)	2	3	0	-5	-3	16
COc1ccc(NC(=O)c2ccc3c(c2)N(C)CCS3)cc1	-4	-15	0	-10	-13	72*
Cc1ccc(-c2nc3ncccn3c2Nc2ccc3c(c2)OCCO3)cc1	-1	12	0	96*	8	2
CCc1ccc(OCC(=O)NNC(=O)C2CCC2)cc1	0	22	0	1	-1	1
O=[N+]([O-])c1ccc(-c2csc(NN=C3CCCC3)n2)cc1	-1	32	0	31	17	-1
CN(C)c1ccc(NC(=O)Oc2ccccc2)cc1	2	290	0	97*	5	39
SMILES	Bfl-1 A1 inh	Mot1-301 SUMO	Efflux pump mplx	ALR inh	VLA-4 inh	AHR act
Cn1ccnc1C(=O)Cc1ccc([N+](=O)[O-])cc1	1	41	0	58	6	0
CCCCNC(=S)NNC(=O)c1cc(-c2cccnc2)nc2ccccc12	0	-6	0	27	6	54*
Cc1ccc(C(=O)OCC(=O)Nc2ccc(F)c(Cl)c2)o1	nt	nt	0	nt	14	-1
O=C(Nc1nccs1)c1ncc(Cl)c(Cl)c1Cl	-2	-1	nt	nt	6	47*
CCOc1ccc(NC(=O)c2cc3n(n2)C(C(F)(F)F)CC(c2ccco2)N3)cc1 (stereo not given)	0	67	0	-4	2	3
COc1ccc(NC(=O)CSc2nc3cccnc3n2C)cc1	0	-12	0	99*	11	1
COc1ccc(CCC(=O)NNC(=O)Nc2cc(Cl)ccc2C)cc1	0	-1	0	-26	15	nt
O=C(OCCCN1CCOCC1)c1ccc(O)c(O)c1	0	-7	0	99*	3	2
Cc1ccc2c(C(=O)CN3CCN(C(=O)c4ccco4)CC3)c(C)[nH]c2c1	1	78	0	-6	-8	53*
CCC(=O)Nc1cccc(NC(=S)NC(=O)c2cccs2)c1	-1	23	0	45	4	50*
COc1ccc(C(C(=O)NCC2CCCO2)N(Cc2cccs2)C(=O)c2snc(C(N)=O)c2N)cc1 (stereo not given)	0	13	0	-10	-10	2
Cc1ccc(C(=O)O/N=C(\N)c2ccccn2)c(Cl)c1	-9	-38	0	91*	7	-2
O=C(CONS(=O)(=O)c1ccc(Cl)cc1)NCCNc1ncc(C(F)(F)F)cc1Cl	1	-6	0	-6	0	0
COc1cc(NC(=O)c2ccccc2)c(OC)cc1NC(=O)Cc1ccc(F)cc1	0	6	0	-3	5	26
CN(C)c1cccc(NC(=O)CCc2ccccc2)c1	0	20	0	98*	29	25
O=C(NCC1CCCO1)c1cccc(S(=O)(=O)Nc2ccc(SC(F)F)cc2)c1 (stereo not given)	1	4	0	98*	3	4
CCC(C)NC(=O)CS(=O)Cc1nc(-c2cccc(OC)c2)oc1C (stereo not given)	0	-12	0	99*	14	0
COc1ccccc1NCCC(=O)OCC(=O)NC1CCCCC1	0	-3	0	99*	24	3
CCOc1ccc(NC(=O)CSC(N)=O)cc1	1	10	0	99*	-4	-1
O=C(NCc1nnc(SCC(=O)N2CCCC2)o1)c1ccccc1	-1	-7	0	-22	-6	3
CCOC(=O)/C(=C/c1c[nH]c2ccccc12)NC(C)=O	0	-9	0	97*	14	12
COCCCNC(=S)Nc1cc2oc3ccccc3c2cc1OC	0	-30	0	7	3	nt
O=[N+]([O-])c1ccc2c(c1)C=C1CCCCC1(N1CCCC1)O2 (stereo not given)	0	2	0	92*	13	1
Brc1ccc(CN2CCN(c3ccccc3)CC2)o1	0	7	0	97*	0	nt
